High-throughput results (PubChem)
proKLK7 act – proKLK7 (human) activation, primary screen | 0.9% of 370,000 active | P49862 | purified proKLK7, EDANS-DABCYL substrate fluorescence; 100% is mature enzyme control, 0% vehicle | activation, % at 7 µM | AID 652039;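 active = activation above the mean of all tested compounds plus 3 SD, computed per campaign excluding outliers beyond control limits, cut at about 13% in these data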
FGF22 binding – shifts melting point of recombinant human FGF22. activity (Tm shift, normalised), % at 9.99 µM. 1.5% of 340,000 active. recombinant FGF22 thermal shift, SYPRO orange fluorescence; percent of sucrose octasulfate shift, DMSO zero;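 active = mean Tm shift, scaled 0 neutral to 100 positive control, at about 1.3% or above, every replicate too, limit read from the data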
rRNA inh HTS – inhibitors of bacterial rRNA selective over humanized ribosomes. E. coli WT GFP vs humanized-ribosome RFP mutants, fluorescence, 24 h; hits give low values; DMSO median 0, no signal -100. GFP signal change (wild-type ribosome), % (no concentration beside the values). 1.6% of 350,000 active. AID 720706;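 active = significant combined selectivity score with lowered wild-type GFP, culture density cut under 30%, mutant RFP and density less affected; inactive = any of these conditions unmet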
ADAM17 inh – inhibitors of human ADAM17. P78536. recombinant ADAM17, EDANS/DABCYL FRET peptide cleavage. inhibition, % at 6.95 µM. 0.83% of 370,000 active. AID 720648;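 active = inhibition above the mean of compounds lying between control limits plus 3 SD, set per campaign, cut at about 8.5% in these data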;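 also: 0% = DMSO-only wells as the low control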
Target sequence (P78536 215-824 limits assumed): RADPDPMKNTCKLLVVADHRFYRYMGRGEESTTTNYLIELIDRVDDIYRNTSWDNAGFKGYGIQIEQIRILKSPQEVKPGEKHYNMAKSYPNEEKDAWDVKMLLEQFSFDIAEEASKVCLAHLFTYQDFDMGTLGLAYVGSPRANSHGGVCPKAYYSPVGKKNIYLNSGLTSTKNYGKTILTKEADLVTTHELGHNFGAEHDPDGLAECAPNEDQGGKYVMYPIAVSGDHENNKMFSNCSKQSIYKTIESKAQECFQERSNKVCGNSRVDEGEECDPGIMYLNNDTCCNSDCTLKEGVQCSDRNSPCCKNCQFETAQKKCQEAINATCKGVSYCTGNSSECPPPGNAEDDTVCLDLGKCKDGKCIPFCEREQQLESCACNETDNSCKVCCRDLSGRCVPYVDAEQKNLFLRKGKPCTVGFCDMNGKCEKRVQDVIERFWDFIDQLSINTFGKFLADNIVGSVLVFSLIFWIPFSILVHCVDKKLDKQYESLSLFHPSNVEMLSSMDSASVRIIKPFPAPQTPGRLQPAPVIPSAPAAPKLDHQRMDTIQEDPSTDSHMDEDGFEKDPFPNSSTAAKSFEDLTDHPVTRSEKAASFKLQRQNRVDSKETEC
ADAM10 inh – inhibits human ADAM10. O14672. recombinant ADAM10, EDANS/DABCYL FRET peptide cleavage, 3 h. inhibition, % at 7 µM. 0.62% of 370,000 active;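 active = inhibition above a per-campaign cutoff equal to the mean of compounds falling between control-based bounds plus 3 SD, cut at about 20% in these data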;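 also: 0% = DMSO wells while the 100% control is not disclosed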
ADAM10 counter – ADAM10 inhibition, counter-screen for ADAM17 exosite hits. inhibition, % at 6.95 µM. AID 743256. 47% of 2,900 active. recombinant ADAM10, EDANS/DABCYL FRET peptide cleavage, 3 h. shares compounds with ADAM17 inh;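 active = mean inhibition over the triplicate runs exceeds the activity threshold set in the earlier primary screen, cut at about 20% in these data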;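 also: 0% = DMSO wells and 100% = marimastat wells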
ADAM17 confirm – human ADAM17 inhibition, confirmation; shares compounds with ADAM17 inh; recombinant ADAM17, EDANS/DABCYL QFRET peptide cleavage; inhibition, % at 6.95 µM; 65% of 2,900 active; AID 743257;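 active = mean inhibition across replicates above the hit cutoff set in the primary screen, cut at about 8.5% in these data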;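 also: 0% = DMSO wells and 100% = marimastat wells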
* marks the source's active call; other numbers are inactive results; . = no result shown. Compounds with a hit are over-represented: about 3.8% of the library has one in this group of screens.

SMILES | proKLK7 act | FGF22 binding | rRNA inh HTS | ADAM17 inh | ADAM10 inh | ADAM10 counter | ADAM17 confirm
C[C@@H]1CN([C@@H](C)CO)C(=O)c2cccc(NC(=O)NC3CCCCC3)c2O[C@H]1CN(C)S(C)(=O)=O | . | 0.1 | -1.4 | . | . | . | .
Cc1ccc(S(=O)(=O)N(C)c2ccc(OCC(=O)OCc3cccc(Br)c3)cc2)cc1 | 0.3 | 0.1 | 5.3 | 9.1* | 15.5 | 25.4* | 15.7*
COc1ccc(NC(=O)Nc2ccc3c(c2)C(=O)N([C@@H](C)CO)C[C@@H](C)[C@H](CN(C)C(=O)C2CCCCC2)OCCCC[C@@H](C)O3)cc1 | . | -0.2 | -0.9 | . | . | . | .
Cc1ccc(NC(=O)c2ccccc2OCC(=O)Nc2ccccc2F)cc1S(=O)(=O)N(C)C | 0.1 | -0.1 | 1.2 | 10.6* | 4.4 | 41.7* | 24.6*
CCOc1ccc(NS(=O)(=O)c2cc(NC(=O)CCC(=O)c3cccs3)ccc2Cl)cc1 | -0.7 | -0.2 | -11.5 | 9.1* | 14.0 | 18.4 | 10.3*
O=C(CSc1nnc2ccccn12)NNC(=O)c1ccc(Cl)cc1 | 0.2 | 0.1 | 17.2 | -4.1 | -9.4 | . | .
CCOc1ccc(NC(=O)C2CC(=O)N(C)C(=Nc3ccc4c(c3)OCO4)S2)cc1 (centres undefined) | 0.4 | 0.0 | 12.5 | -1.6 | -7.2 | . | .
CCN(c1ccc(NC(=O)COC(=O)C2CCN(c3ccc(C(F)(F)F)cn3)CC2)cc1)C(C)C | -0.1 | -0.1 | 0.3 | 8.9* | 11.2 | 36.6* | 17.9*
CC(C)(C)c1ccc(OCCC(=O)OCC(=O)N2c3ccccc3NC(=O)C2(C)C)cc1 | -0.2 | -0.6 | 0.0 | 11.0* | 5.5 | 39.0* | 15.8*
C[C@H](CO)N1C[C@H](C)[C@@H](CN(C)C(=O)CCCN(C)C)OCCCC[C@H](C)Oc2ccc(NC(=O)Nc3ccc(F)cc3)cc2C1=O | . | -0.4 | -0.6 | . | . | . | .
COc1ccc(C2CC(=O)c3c(O)cc(O)cc3O2)c(CC=C(C)C)c1OC (centres undefined) | 2.0 | -0.1 | -32.2 | 13.8* | 17.1 | 25.2* | 14.4*
Cc1ccccc1CN1CCCCC(NC(=O)c2ccc3ccccc3c2)C1=O (centres undefined) | 0.1 | . | . | 21.5* | 4.5 | 7.4 | 8.0
O=C(NC(CSCc1ccccc1)C(=O)N/N=C/c1ccc(O)cc1O)c1ccc([N+](=O)[O-])cc1 (centres undefined) | -2.4 | . | . | 14.4* | 11.4 | 19.4 | 16.8*
CC(C)(C)c1cc(CCC(=O)NNC(=O)c2ccncc2)cc(C(C)(C)C)c1O | 0.2 | 0.0 | -8.1 | -3.1 | -7.3 | . | .
O=C(CSc1ccccc1)Nc1ccccc1N1CCOCC1 | 0.2 | . | . | -4.5 | 5.6 | . | .
CN(c1ccc(OCc2ccc([N+](=O)[O-])cc2)cc1)S(=O)(=O)c1ccccc1 | -0.5 | -0.3 | -0.7 | 9.3* | 14.8 | 17.4 | 13.1*
Fc1cccc(-c2cc3nc4c(c(N5CCC6(CC5)OCCO6)n3n2)CCCC4)c1 | 0.3 | . | . | -3.4 | -10.6 | . | .
Cc1noc(C)c1S(=O)(=O)N(C)C[C@@H]1OCCCC[C@@H](C)Oc2ccc(NS(=O)(=O)c3ccc(F)cc3)cc2C(=O)N([C@H](C)CO)C[C@@H]1C | . | -0.4 | 2.5 | . | . | . | .
O=C(O)c1ccc(CSc2nnc(-c3ccc(Cl)cc3)o2)cc1 | -0.3 | 0.0 | -10.8 | -0.5 | 9.2 | . | .
COc1ccc(-c2ccc(CN3C(C(C)C)C(=O)N(Cc4cn(Cc5ccco5)nn4)CCS3(=O)=O)cc2)cc1OC (centres undefined) | -0.1 | 0.4 | -4.4 | 10.2* | 11.5 | 15.7 | 14.3*
CC(C)CC#Cc1cnc2c(c1)C(=O)N([C@H](C)CO)C[C@H](C)[C@H](CN(C)C(=O)c1cccnc1)O2 | . | -0.3 | 0.5 | . | . | . | .
CCN(CC(O)CON=C1c2ccccc2-c2ccccc21)S(=O)(=O)c1ccc(C)cc1 (centres undefined) | -3.3 | . | . | 9.4* | 17.0 | 22.3* | 16.9*
CCc1nc2ccccc2c(C(=O)OCC(=O)NC2CC2)c1C | 0.4 | 0.0 | 8.3 | -7.7 | 1.2 | . | .
O=C(NC1=NCCS1)c1cc(-c2cccc(Br)c2)nc2ccccc12 | -0.5 | . | . | 9.1* | 15.3 | 14.5 | 9.3*
CO[C@H]1CN(C)C(=O)c2cc(NC(=O)CC(F)(F)F)ccc2OC[C@H](C)N(C(=O)C2CCOCC2)C[C@@H]1C | . | 0.0 | 0.4 | . | . | . | .
